Bioassay records deposited in PubChem by National Center for Advancing Translational Sciences (NCATS).
HPGD inh – blocks human HPGD enzyme activity; P15428; purified HPGD, NADH fluorescence kinetic, PGE2 substrate; Potency, µM, inactives show at the highest dose activity change, negative = inhibition, most hits filed as inhibitors; actives 4.3% (n = 150,000); AID 894; active = well fitted inhibition curve with a large enough effect, not every such curve was filed as active; inconclusive = small, poorly fitted or top-dose-only effect, or another doubt; inactive = no such curve, though single readings can be large or run the other way
Target sequence (P15428 whole entry, looked up): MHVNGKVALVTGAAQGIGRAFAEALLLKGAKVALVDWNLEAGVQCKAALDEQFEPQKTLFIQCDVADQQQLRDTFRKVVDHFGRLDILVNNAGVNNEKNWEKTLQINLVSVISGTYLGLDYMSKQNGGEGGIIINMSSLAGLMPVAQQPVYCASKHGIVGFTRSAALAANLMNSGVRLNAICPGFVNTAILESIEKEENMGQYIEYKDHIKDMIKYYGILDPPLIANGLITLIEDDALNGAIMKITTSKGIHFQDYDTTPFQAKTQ
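20 nM HPGD preincubated 15 min at room temperature with compound in 50 mM Tris-HCl pH 8, 0.01% Tween 20. Started with 1 mM NAD+ and 30 uM prostaglandin E2; NADH fluorescence (360/450 nm) read 5 times over 30-s intervals, last minus first.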
IMPase Li cell – cell-permeable IMPase inhibitors with lithium potentiation; CHO-M1 cells, IP1 TR-FRET (IP-One), carbachol + lithium; Potency, µM (titrated, usually from 59.4 µM), for inactives: at the highest dose activity, negative = IMPase inhibition, most hits filed as inhibitors; actives 0.35% (n = 210,000); AID 1457;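 note: IP1 builds up when IMPase is blocked and the TR-FRET signal falls; plate controls were basal vehicle for no effect and high inhibitor control for full effect; nearly all actives have a fitted effect of over 50% in size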
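CHO cells stably expressing M1 receptor (2000/well) were cultured 16–30 h, then exposed to compounds with a small lithium addition for 30 min at 37C. IP1 was measured by TR-FRET competition; AC50 from Hill fits.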
ALDH1A1 block – inhibitors of human aldehyde dehydrogenase 1A1 | P00352 | Purified ALDH1A1, NADH fluorescence, propionaldehyde substrate | Potency, µM (series often up to 75.3 µM), for inactives: at the top dose activity, negative = inhibition, usual class: inhibitors | actives 7.3% (n = 220,000) | AID 1030; active = well fitted inhibition curve with a large enough effect, not every such curve was filed as active; inconclusive = small, poorly fitted or top-dose-only effect, or another doubt; inactive = no such curve, though single readings can be large or run the other way;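 note: plate controls were no enzyme wells and a reference inhibitor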
Target sequence (P00352 whole entry, looked up): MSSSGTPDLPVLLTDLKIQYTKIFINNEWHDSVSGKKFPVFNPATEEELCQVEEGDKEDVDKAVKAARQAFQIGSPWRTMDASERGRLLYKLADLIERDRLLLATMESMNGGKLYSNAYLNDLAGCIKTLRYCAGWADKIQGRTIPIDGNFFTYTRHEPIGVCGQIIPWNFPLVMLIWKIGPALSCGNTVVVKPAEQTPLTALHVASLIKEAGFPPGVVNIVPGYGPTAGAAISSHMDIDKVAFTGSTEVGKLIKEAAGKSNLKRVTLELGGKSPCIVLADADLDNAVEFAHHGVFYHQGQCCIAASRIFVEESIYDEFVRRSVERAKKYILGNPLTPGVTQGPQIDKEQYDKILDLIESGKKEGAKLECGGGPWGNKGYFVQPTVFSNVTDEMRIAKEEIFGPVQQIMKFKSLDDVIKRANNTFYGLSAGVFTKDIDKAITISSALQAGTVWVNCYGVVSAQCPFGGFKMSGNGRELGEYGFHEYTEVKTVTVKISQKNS
Lamin A splicing – modulators of lamin A splicing | AID 1487 | Potency, µM (highest dose often 46.1 µM), without a hit: at the highest dose ratio change, negative = inhibition, actives largely listed as inhibitors | HeLa LMNA splicing GFP/RFP minigene ratio, 48 h | actives 0.01% (n = 200,000); active = well fitted inhibition curve with a large enough effect in the signal ratio, with a control signal flat, not every such curve was filed as active; inconclusive = small, poorly fitted or top-dose-only effect, or effect the other way, or a change in a side signal; the % refers to the signal ratio
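Read-out is the ratio of GFP to DsRed2 object intensity, acquired by 488 nm laser-scanning cytometry on HeLa lamin A-EGFP minigene reporter cells. Compound incubation 48 hrs at 37 °C in Opti-MEM with 2% FBS; DMSO 0.5% final.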
Luc counter – Kinase-Glo luciferase inhibition (counter-screen); Kinase-Glo luciferase, ATP luminescence, 8 min; Potency, µM (highest dose often 38.3 µM), inactives show at the top dose activity change, negative = inhibition, most hits filed as inhibitors; Q27757; actives 0.28% (n = 200,000); AID 1379; note: nearly all actives have a fitted effect of over 60% in size
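Luminescence was the read-out, taken after 8-minute incubation at ambient temperature. Luciferase turned over luciferin with 10 uM ATP in imidazole pH 7.2 buffer containing KCl, MgCl2, Tween 20 and BSA.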
Starred values were filed as active, the others as inactive; ? = inconclusive; nt = no result given; [ ] = dose if it differs, or a comment. An excerpt weighted towards active compounds, which were near 9% of everything screened. Unless noted, calls come from the whole dose curve; as a rule, active = well fitted curve in the direction sought with a large enough effect; inconclusive = small, poorly fitted or top-dose-only effect, or another doubt; inactive = no such curve, though single readings can be large; an effect the other way counts as inactive or inconclusive. Unless noted, % is set by controls: 0 for no effect and ±100 for the full control effect; potency is the fitted concentration of half-maximal effect.

SMILES	HPGD inh	IMPase Li cell	ALDH1A1 block	Lamin A splicing	Luc counter
COc1ccc(C(=O)/C=C(\N)C(F)(F)F)c(O)c1	-14.3%	4.7%[38.3 µM]	8.91µM*	7.6%	-1.7%
CN(Cc1ccccc1)C(=O)[C@H](Cc1ccc2ccccc2c1)NC(=O)[C@@H]1CCCN1C(=O)Nc1ccccc1[N+](=O)[O-]	-6.3%	14.1%	-3.8%	nt	1.3%[39.9 µM]
Cc1ccc2c(CN3CCN(S(=O)(=O)c4ccc5c(c4)OCCO5)CC3)cc(=O)oc2c1C	-15.3%	5.6%[38.3 µM]	0.9%	?	-2.7%
Cc1cc(N=NC(=O)c2ccccc2)ccc1O	nt	17.6%	22.4µM*	-10.1%[46 µM]	-2.9%
CCCc1nn2c(=O)cc(COC(=O)c3cccc(NC(=O)COc4ccc(F)cc4)c3)nc2s1	nt	nt	nt	-4.5%[46 µM]	nt
COc1cccc(CSc2nc3ccccc3cc2C=O)c1	12.6µM*	15.0%[38.3 µM]	?	?	12.1%
CC(C)C(=O)Nc1cccc(C(=O)Nc2nccs2)c1	-9.5%	0.8%[38.3 µM]	-8.0%	8.6%	3.0%
O=C1CC(N2CCOCC2)C(=O)N1c1cc(Cl)cc(Cl)c1 (stereo not given)	-25.7%	-24.2%[38.3 µM]	3.16µM*	5.7%	-10.5%
O=C(NCc1ccco1)c1ccc(N2CCCCC2)c([N+](=O)[O-])c1	31.6µM*	16.7%	?	?	-3.8%
C#CCN(CC=C)C(=O)CCc1nnc(COc2ccccc2)o1	nt	-1.8%	-7.4%	nt	-3.8%
C=CCNC(=O)CSc1cc([N+](=O)[O-])cc(S(=O)(=O)Cc2ccccc2)c1	?	12.4%	4.47µM*	9.5%	1.5%
Cc1noc(C)c1-c1nccc(Nc2ccc(F)cc2)n1	nt	14.1%	-11.8%	?	nt
Clc1cccc(OCCN2CCNCC2)c1	-1.8%	0.8%	17.8µM*	?	1.0%
O=C1CNC(=O)/C1=C/c1ccccc1	14.1µM*	-1.3%	-2.5%	-12.2%	1.5%
CCOc1ccc(C(C)=O)cc1COC(=O)c1cccnc1SC	nt	5.9%	25.1µM*	?	2.1%
Cc1cccc(/C=C2/SC(=O)N(Cc3ccccc3)C2=O)n1	-3.9%	39.9%[38.3 µM]	6.31µM*	4.3%	-2.2%
CCOC(=O)/C=C/CCC/C=C/C(=O)c1ccccc1	-14.1%	6.8%	-9.8%	nt	3.0%
COc1ccc(CCNC(=O)Cn2c(=O)nc(-c3ccccc3)c3cc(Cl)ccc32)cc1OC	nt	nt	nt	-6.0%[46 µM]	nt
CCOc1ccc(C(=O)NCC(=O)N2CCC(C)CC2)cc1OCC	nt	1.0%	8.5%	?	-1.4%
COc1cc2c(cc1OC)C(c1cccs1)N(C(=S)NC(C)C)CC2 (stereo not given)	nt	7.1%	4.9%	-30.7%[46 µM]	1.1%
CCN1C(=O)/C(=C\C(=O)c2cccs2)c2cc(Br)ccc21	nt	3.9%	11.2µM*	-15.2%[46 µM]	-3.6%
CCOc1ccc(C(C)=O)cc1CN1C(=O)NC(C)(C2CC2)C1=O (stereo not given)	nt	3.7%	?	?	2.3%
CCOC(=O)C1=C(C)OC(N)=C(C#N)C1c1ccc(C)s1 (stereo not given)	nt	-1.8%	22.4µM*	?	4.1%
Cc1noc2ncnc(N3CCCC(C(=O)Nc4cc(F)ccc4F)C3)c12 (stereo not given)	nt	nt	nt	-3.9%[46 µM]	nt
Cc1cccc(-n2c(-c3csc(C(C)C)c3)n[nH]c2=S)c1	?	34.9%[38.3 µM]	15.8µM*	-8.1%	-1.4%
SMILES	HPGD inh	IMPase Li cell	ALDH1A1 block	Lamin A splicing	Luc counter
COc1ccc(S(=O)(=O)NCCS(=O)(=O)N2CCN(c3ccccc3)CC2)cc1OC	nt	nt	nt	7.3%[46 µM]	nt
O=C(CCS(=O)(=O)c1cccc2nonc12)Nc1ccc(F)cc1F	nt	nt	nt	-3.0%[46 µM]	nt
O=[N+]([O-])c1ccc(SCCc2ccncc2)cc1	nt	nt	7.94µM*	nt	nt
CCCCc1cc2c(cn1)=C(OC(=O)c1cccs1)C(C)(OC(=O)CC)C(=O)C=2 (stereo not given)	-7.9%	-0.5%	3.16µM*	?	-7.9%[7.66 µM]
COc1cccc2cc(C(=O)N3CCc4ccccc43)c(=O)oc12	-5.2%	11.1%[38.3 µM]	3.3%	3.4%	14.8%
O=C(c1cccc(F)c1)N1CCC2(CC1)CN(c1cccc(-c3ccccc3)c1)C2	?	6.6%	?	nt	-0.4%
CN(C)C=Nc1ccc2nn(-c3ccccc3)nc2c1	?	12.6µM*	?	8.0%	-8.1%
Cc1cc(C)cc(NC(=O)CSc2nnc(CN3CCOCC3)n2C)c1	-11.0%	8.8%	1.4%	-1.5%	0.0%
CC(C)CC(=O)NC(=S)Nc1ccccc1F	20µM*	-12.2%[38.3 µM]	-4.2%	8.6%	-2.6%
COc1cccc2cc(C(=O)N3CCC(C)CC3)c(=O)oc12	12.6µM*	?	?	2.0%	-0.5%
COC(=O)C1CC(O)CN1S(=O)(=O)c1cccs1 (stereo not given)	nt	-1.9%	2.8%	20.0%[9.22 µM]	-0.6%
O=C(CCl)Nc1ccccc1C(=O)c1ccccc1	nt	-9.3%	25.1µM*	-0.2%[46 µM]	-1.3%
CCOC(=O)/C(=N\Nc1ccc(Br)cc1)N1CCN(c2ccccc2OC)CC1	nt	8.6%	-7.8%	nt	-2.2%
CC1Cc2ccccc2N1C(=O)CSc1nnc(Cn2nnc3ccccc32)n1C (stereo not given)	-6.9%	-8.2%[38.3 µM]	10µM*	?	-0.1%
COc1ccc(C(=O)N2CCCC(c3nc(-c4cc(OC)c(OC)c(OC)c4)no3)C2)cc1 (stereo not given)	25.1µM*	10.0%[38.3 µM]	11.1%	0.2%	-0.2%
Nc1nnc(CCc2ccccc2)s1	-9.0%	-11.5%[38.3 µM]	1.6%	9.1%	-5.3%
COC(=O)CCNC(=O)N1CCN(c2nnc(C)c3c(C)n(-c4ccc(Cl)cc4)nc23)CC1	nt	nt	nt	-1.4%[46 µM]	nt
Cc1cc2oc3c(c(=O)c2cc1C)C(c1ccc(F)cc1)N(CCCN1CCOCC1)C3=O (stereo not given)	-17.7%	-4.4%	7.08µM*	1.9%	-0.4%
COc1ccc(/C(=C/Nc2cccc(Br)c2)C(C)=O)cc1OC	nt	-1.0%	?	16.0%[46 µM]	-2.8%
Nc1ncnc2c1nc(Br)n2C1O[C@H]2COP(=O)(O)O[C@@H]2C1O (stereo not given in full)	-6.1%	-8.9%	3.3%	?	-1.1%
CSc1ncccc1C(=O)NCc1ccc(C)cc1	14.1µM*	?	1.3%	5.9%	0.7%
Cc1cccc(OCC(=O)NN2C(=O)C3C4C=CC(O4)C3C2=O)c1 (stereo not given)	nt	4.4%	3.16µM*	-11.8%[9.22 µM]	-3.7%
O=C(Nc1nc2c(s1)CCCC2)c1cccnc1	-9.8%	51.8%[38.3 µM]	11.2µM*	20.5%	?
